Screening data from PubChem.
The list is not random: actives were taken first. Their share in the collection is about 7.2%.
HCV inh: HCV inhibition | Huh7.5.1 HCVcc-Cre infection, luciferase reporter, 44 h | Potency, µM (highest dose often 41.8 µM), most hits filed as inhibitors | 340,000 tested, 3.4% active | AID 651820
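Compounds are dispensed onto cells plated 4 h earlier at 1,000 per well, with HCVcc-Cre virus (about 0.5 moi) added next. Following 44 h of culture, luminescent signal is measured for 15 sec after 15 min with substrate at room temperature.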
FMDV antiviral: foot and mouth disease virus antiviral activity. FMDV antiviral cell-based qHTS. Potency, µM (highest dose often 57.9 µM), actives largely listed as inhibitors. 410,000 tested, 1.2% active. AID 1159524; calls by dose curve; tested in HEK293T cells; also: read-out not given here; nearly all actives have a fitted effect of over 45% in size
Sm TGR block: S. mansoni TGR enzyme inhibition; 360,000 tested, 3% active; Q962Y6; purified TGR, DTNB reduction, TNB absorbance 405 nm; Potency, µM (doses to about 114 µM), hits mostly inhibitors; also: nearly all actives have a fitted effect of over 60% in size
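TGR 20 nM + NADPH 100 uM (dispensed conc.), cpd preinc 15 min RT; start with NADPH (500 uM addition) then DTNB (15 mM addition). Kinetic TNB absorbance, 405 nm filter. Four-parameter Hill fit across titration.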
LASV entry inh: Lassa virus entry inhibition; Potency, µM (doses to about 37.9 µM), most hits filed as inhibitors; 300,000 tested, 1.2% active; Lassa virus pseudotype entry inhibition, cell reporter; AID 540256; calls by dose curve; tested in HEK293 cells; also: nearly all actives have a fitted effect of over 50% in size
Marburg entry inh: Marburg virus entry inhibition. Marburg virus pseudotyped entry inhibition, cell reporter. Potency, µM (top dose mostly 37.8 µM), most hits filed as inhibitors. 300,000 tested, 1.8% active; calls by dose curve; tested in HEK293 cells
RE007 growth inh: less growth of the S. pombe RE007 Vpr strain; 360,000 tested, 0.21% active; S. pombe RE007 Vpr strain, BacTiter-Glo ATP luminescence, 24 h; Potency, µM (doses to about 92.2 µM), usual class: inhibitors; active = well fitted falling curve with a large enough effect; inconclusive = small, poorly fitted or top-dose-only effect; inactive = no such curve, though single readings can be large or run the other way; also: nearly all actives have a fitted effect of over 50% in size
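Fission yeast strain RE007, carrying one chromosomally integrated HIV-1 vpr copy, was seeded at OD 0.01 in PMG+AL medium with 23 nL pinned compound. After 24 h at 30 °C and 99% humidity, viability was read by BacTiter-Glo luminescence.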
Large screens that a line does not name were inactive. Unless noted, calls follow the shape of the dose curve; as a rule, active = well fitted curve in the direction sought with a large enough effect; inconclusive = small, poorly fitted or top-dose-only effect, or another doubt; inactive = no such curve, though single readings can be large; an effect the other way counts as inactive or inconclusive.

C[C@](N)(C(=O)O)c1ccc(-c2nn[nH]n2)cc1	none (no result: HCV inh, Sm TGR block, LASV entry inh, Marburg entry inh, RE007 growth inh)
CC(/C=C\C=C\c1ccccc1)=N\NC(=O)c1cncc(Br)c1	Sm TGR block 40µM, LASV entry inh inconclusive, Marburg entry inh inconclusive
CC1CN(C(=O)CCC(=O)NCc2cccc(Cl)c2)c2ccccc2S1 (configuration not stated)	FMDV antiviral inconclusive (no result: HCV inh, LASV entry inh, RE007 growth inh)
C#CC[N+](C)(C)CCCCCCCCCCCC	HCV inh inconclusive, FMDV antiviral 22.4µM, LASV entry inh inconclusive, Marburg entry inh inconclusive, RE007 growth inh inconclusive
CCc1cccc2c(C(=O)CN3C(=O)NC4(CCCCC4)C3=O)c[nH]c12	HCV inh inconclusive, LASV entry inh inconclusive, Marburg entry inh inconclusive (no result: Sm TGR block)
CO[C@H]1[C@H](NC(=O)c2ccsc2)c2ccccc2C12CCN(Cc1cnn(C)c1C)CC2	none (no result: HCV inh, Sm TGR block, LASV entry inh, Marburg entry inh, RE007 growth inh)
CC(C)Cn1c(N)c(C(=O)CSc2nc3ncc(Cl)cc3[nH]2)c(=O)n(C)c1=O	HCV inh inconclusive, FMDV antiviral 15.8µM, LASV entry inh inconclusive, Marburg entry inh inconclusive
CC12CN3CC(C)(CN(C1)C3c1ccc(OCc3ccccc3)cc1)C2=O (configuration not stated)	none (no result: HCV inh, RE007 growth inh)
O=C(c1ccncc1)N1CCC2(CC1)CN(c1ccncc1)C2	none (no result: HCV inh, Sm TGR block, LASV entry inh, Marburg entry inh, RE007 growth inh)
CCOc1ccccc1N(C)C(=O)Cn1cnc2sc(C)c(S(=O)(=O)N3CCC(C)CC3)c2c1=O	none (no result: HCV inh, RE007 growth inh)
C=CCSc1nc2ccccc2n1C(=O)/C=C/c1ccc(OC)c(OC)c1	HCV inh inconclusive, FMDV antiviral inconclusive, LASV entry inh 8.2µM, Marburg entry inh inconclusive
Cc1ccc(S(=O)(=O)CCC(=O)N(CCCN2CCOCC2)c2nc3ccccc3s2)cc1	Sm TGR block 14.1µM, LASV entry inh inconclusive, Marburg entry inh inconclusive
Cc1cc2n(n1)C(c1cccs1)Nc1ccccc1-2 (configuration not stated)	HCV inh 2.8µM
CCCc1[nH]nc2c1C(c1ccccc1OC)C(C#N)=C(N)O2 (configuration not stated)	FMDV antiviral 28µM, Sm TGR block inconclusive
COc1ccc(-c2cc(-c3ccccc3O)[nH]n2)cc1	FMDV antiviral inconclusive, LASV entry inh inconclusive, Marburg entry inh inconclusive, RE007 growth inh inconclusive
O=C(NCc1ccccc1Cl)c1cnc2sc(N3CCOCC3)nn2c1=O	none (no result: HCV inh, Marburg entry inh, RE007 growth inh)
O=C(c1ccccc1)[C@@H]1O[C@H]1c1ccc(-c2ccccc2)cc1	none (no result: HCV inh, Sm TGR block, LASV entry inh, Marburg entry inh, RE007 growth inh)
Cc1ccccc1-n1c(SCC(=O)Nc2ccc(Cl)cc2F)nnc1-c1cc2occc2n1C	none (no result: HCV inh, Marburg entry inh, RE007 growth inh)
O=C(Cc1coc2cc(O)ccc12)N1CCN(S(=O)(=O)c2ccc(Br)cc2)CC1	HCV inh 11µM, FMDV antiviral inconclusive (no result: Sm TGR block, LASV entry inh, Marburg entry inh)
COc1cc(NC(=O)NCCn2nnc3cc(S(=O)(=O)N(C)C)ccc32)cc(OC)c1OC	none (no result: HCV inh, Marburg entry inh, RE007 growth inh)
Cc1nc2c([nH]c3ccc(Br)cc32)s1	HCV inh 10µM
COc1ccc(OC)c(CCNC(=O)CCn2c(=O)c3cccn3c3cccnc32)c1	none (no result: HCV inh, Marburg entry inh, RE007 growth inh)
Cc1ccc(-c2cc(-c3ccc(C)cc3)[n+](C)o2)cc1	HCV inh 8.91µM, FMDV antiviral inconclusive, LASV entry inh 11.6µM, Marburg entry inh 3.55µM
C/C(CC(=O)Nc1ccc(N(C)C)cc1)=N\NC(=O)c1ccccc1O	Sm TGR block 44.7µM (no result: LASV entry inh, Marburg entry inh)
COc1ccc(N2CCN(CCCn3c(=S)[nH]c4ncccc4c3=O)CC2)cc1	LASV entry inh inconclusive, Marburg entry inh 4.1µM
CSc1nnc(NC(=O)c2nc(S(=O)(=O)Cc3cccc(C)c3)ncc2Cl)s1	HCV inh 13µM, FMDV antiviral 5.6µM, Sm TGR block 20µM, LASV entry inh inconclusive, Marburg entry inh inconclusive
Cc1oc(-c2ccccc2NC(=O)c2ccccc2)nc1CNC(=O)c1cccc(-n2cccn2)c1	none (no result: HCV inh, Sm TGR block, LASV entry inh, Marburg entry inh, RE007 growth inh)
CCOc1ccc(CCNC(=O)c2ccc(CNS(=O)(=O)c3ccccc3)cc2)cc1OCC	HCV inh inconclusive, FMDV antiviral 28µM, Marburg entry inh inconclusive
CCOC(=O)c1cnc(-n2nc(C)cc2C)nc1Nc1ccc(N(C)C)cc1	HCV inh inconclusive, LASV entry inh 7.3µM, Marburg entry inh inconclusive
CN(C)CCCN(C(=O)c1cc(-c2cccs2)nc2ccccc12)c1nc2c(F)cccc2s1	LASV entry inh inconclusive, Marburg entry inh 11.2µM
CC1(C)CC(N(Cc2ccc(F)cc2)C(=O)c2ccc(F)cc2)CCO1 (configuration not stated)	none
COc1ccc(C2C(C#N)=C(N)OC3=C2C(=O)CC(C)(C)C3)cc1 (configuration not stated)	none (no result: LASV entry inh, Marburg entry inh)
Cc1ccc(CN(Cc2cccnc2)C(=O)CN2C(=O)COc3ccccc32)o1	Sm TGR block 10µM
Cc1c(NC(=O)CN(c2ccc(F)cc2)S(=O)(=O)c2ccccc2)c(=O)n(-c2ccccc2)n1C	Sm TGR block 10µM
O=C1/C(=C\c2cc(Cl)c(O)c(Cl)c2)SC(=S)N1Cc1ccccc1	HCV inh inconclusive, FMDV antiviral inconclusive, Sm TGR block inconclusive, LASV entry inh 4µM, Marburg entry inh 6.3µM
COc1ccc2c(C)cc(Sc3nnnn3-c3ccccc3)nc2c1	LASV entry inh 0.79µM
CN(Cc1ccccc1)C(=O)COC(=O)/C=C/c1ccco1	Sm TGR block 3.5µM
O=C(c1ccc(Br)o1)N1CCCc2ccccc21	RE007 growth inh inconclusive
COc1ccc(NC(=O)Cc2csc(C)n2)cc1	LASV entry inh inconclusive (no result: HCV inh, RE007 growth inh)
Cn1cccc1/C=C1/C(=O)NC(=S)N(Cc2ccc(F)cc2)C1=O	HCV inh inconclusive, FMDV antiviral 28µM, Sm TGR block 25µM
CCOc1cccc(N2CCN(CCNC(=O)Nc3ccc(C)cc3)CC2)c1C	HCV inh 12.6µM, FMDV antiviral inconclusive (no result: LASV entry inh, Marburg entry inh)
Oc1cccc2ccc[n+](CC(O)Cn3c4ccccc4c4ccccc43)c12 (configuration not stated)	HCV inh 22µM, LASV entry inh inconclusive, Marburg entry inh inconclusive
COc1cc(NS(=O)(=O)c2cc(Br)cc3c2N(C(=O)C2CC2)CC3)cc(OC)c1	LASV entry inh 3.5µM (no result: HCV inh, Marburg entry inh, RE007 growth inh)
O=C(O)Cn1cc(/C=C2\C(=O)NC(=O)N(Cc3ccco3)C2=O)c2ccccc21	HCV inh inconclusive, Sm TGR block 5µM, Marburg entry inh inconclusive
N#Cc1cccc(NC(=O)N2CC[C@@]3(CCCN(C(=O)c4cccc(F)c4)C3)C2)c1	none (no result: HCV inh, Sm TGR block, LASV entry inh, Marburg entry inh, RE007 growth inh)
O=C1NC(=S)S/C1=C\c1coc2ccccc2c1=O	Sm TGR block inconclusive (no result: LASV entry inh, Marburg entry inh)
COc1ccc(NCc2cccn2-c2nnc(N3CCC(C)CC3)s2)c(OC)c1	FMDV antiviral 2µM (no result: HCV inh, Marburg entry inh, RE007 growth inh)
Cn1c(C(=O)N2CCN(C(=O)c3ccco3)CC2)cc2c(=O)n3ccccc3nc21	HCV inh inconclusive, Sm TGR block 44.7µM
Cc1cc(C(c2nnnn2Cc2ccccc2)N2CCOCC2)c(C)n1-c1ccc2c(c1)OCO2 (configuration not stated)	Sm TGR block 10µM, LASV entry inh inconclusive (no result: FMDV antiviral)
Cc1c(Cl)cccc1NC(=O)Cn1c(CCC(=O)O)ccc1-c1cccs1	none (no result: HCV inh, RE007 growth inh)
